Reference: PubChem BioAssay (NCATS)
Unmarked numbers belong to inactive results. Results filed as inconclusive are left out. Calls of active or inactive are those of the source. Unless noted, calls follow the shape of the dose curve; as a rule, active = well fitted curve in either direction with a large enough effect (not every such curve was filed as active); inconclusive = small, poorly fitted or top-dose-only effect, or another doubt; inactive = flat fitted curve, though single readings scatter.

Tests used:
[1] = AP1 Signaling Pathway (AID 357); settings: ME-180 AP-1-bla reporter, EGF-induced, beta-lactamase ratio, 5 h; at 17.2 µM (top of the series) unless noted; also: % is scaled to controls: 0 for no effect and ±100 for the full control effect
How it was run: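 Titration-series screen for positive or negative modulators of EC50 EGF-induced signaling in ME-180 cells carrying an AP-1-driven beta-lactamase reporter. After 5 hours at 37 degrees Celsius, CCF4 460nm/530nm emission ratio gave %Activity; AC50 values derived.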

[2] = NFAT Signaling Pathway (AID 444); settings: Jurkat NFAT-bla M1, carbachol, beta-lactamase ratio, 5 h; at 17.2 µM (top of the series) unless noted;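 also: carbachol stimulus at about its EC50 of 1 µM final; % is scaled to controls: 0 for no effect and ±100 for the full control effect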
How it was run: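 Jurkat cells carrying an NFAT-driven β-lactamase reporter and co-transfected muscarinic M1 receptor were treated with compound plus carbachol (1 uM final, an EC50 level) for 5 h at 37 °C. CCF4 loading followed for 1 h at RT; 460/530 nm ratio gave %activity.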

[3] = Stat Signaling Pathway (AID 446); settings: ME-180 SIE beta-lactamase reporter, IL-6 stimulated, 5 h; at 17.2 µM (top of the series) unless noted;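 also: ME-180 cervical cancer cells given 40 pM IL-6 alongside compound; SIE-controlled beta-lactamase reporter measured as 460/530 nm FRET emission ratio; % is scaled to controls: 0 for no effect and ±100 for the full control effect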
How it was run: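 ME-180 SIE-bla cells; overnight plating; cpd + IL-6 40 pM, 5 h, 37 C; LiveBLAzer 2.5 h RT; 460/530 nm emission ratio. Normalized to 300 pM IL-6 and 125 nM JAK inhibitor controls.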

[4] = molecular target: Glucocorticoid receptor (Homo sapiens) (UniProt P04150); test: GR-GFP Redistribution (AID 450;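 active = compounds whose dose series gives a full or clear partial fitted curve of increased nuclear translocation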; also: potency is read from the fitted curve at half-maximal effect); settings: U2OS GR-GFP nuclear translocation, laser cytometry, 2 h; series mostly up to 20.6 µM
Sequence of Glucocorticoid receptor (Homo sapiens) (P04150 whole entry, looked up): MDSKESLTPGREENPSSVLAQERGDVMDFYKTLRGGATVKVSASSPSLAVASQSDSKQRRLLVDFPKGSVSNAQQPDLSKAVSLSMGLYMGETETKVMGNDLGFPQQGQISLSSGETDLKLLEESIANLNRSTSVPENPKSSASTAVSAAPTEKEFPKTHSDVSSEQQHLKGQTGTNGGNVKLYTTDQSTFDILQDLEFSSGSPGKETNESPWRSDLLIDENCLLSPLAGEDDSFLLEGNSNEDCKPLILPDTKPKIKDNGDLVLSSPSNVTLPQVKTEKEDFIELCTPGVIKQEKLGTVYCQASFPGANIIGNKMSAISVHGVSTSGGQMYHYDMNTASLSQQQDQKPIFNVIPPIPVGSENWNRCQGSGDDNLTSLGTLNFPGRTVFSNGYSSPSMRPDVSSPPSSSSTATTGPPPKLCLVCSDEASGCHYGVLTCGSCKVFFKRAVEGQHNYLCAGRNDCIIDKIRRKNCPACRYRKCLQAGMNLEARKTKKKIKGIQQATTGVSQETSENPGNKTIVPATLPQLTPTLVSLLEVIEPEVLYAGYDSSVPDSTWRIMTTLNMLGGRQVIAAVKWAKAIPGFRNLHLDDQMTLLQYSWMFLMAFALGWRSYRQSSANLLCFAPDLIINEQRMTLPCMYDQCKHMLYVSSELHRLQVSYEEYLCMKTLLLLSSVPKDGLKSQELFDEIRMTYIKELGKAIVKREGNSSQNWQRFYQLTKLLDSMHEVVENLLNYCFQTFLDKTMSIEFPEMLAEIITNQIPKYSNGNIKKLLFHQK

Structure (SMILES)	activity change, negative = inhibition [1] [%]	activity change, negative = inhibition [2] [%]	activity, negative = inhibition [3] [%]	Potency [4]
Cc1ccccc1N1C(=O)C2ON(c3ccccc3)C(c3ccncc3)C2C1=O (stereo not given)	5.78	18.5	1.29	> 20.6 µM
Nc1[nH]nc2nc(NCc3ccccc3)c3c(c12)CCN(Cc1ccccc1)C3	-11.4	0.244	6.86	> 20.6 µM
Oc1ccc2ccccc2c1C=NC12CN3CCN(CN(C3)C1)C2	6.89	-22.1	-13.6	> 20.6 µM
CCC1(C)Cc2c(sc3[nH]c(=O)[nH]c(=O)c23)CS1 (stereo not given)	6.31	6.7	-2.55	> 20.6 µM
Cc1ccc(C2/C(=C(\O)c3ccc4c(c3)OCCO4)C(=O)C(=O)N2CCCN(C)C)o1 (stereo not given)	1.54	-21.4	-1.3	> 20.6 µM
N#Cc1cccc(-n2c(-c3ccccc3)nnc2-c2ccccc2)c1C#N	4.78	5.67	0.928	> 20.6 µM
O=C(O)CCc1nn2cc(-c3ccccc3)nc2[nH]c1=O	6.39	-22.2	10.5	> 20.6 µM
N#Cc1c(SCC(=O)O)nc(N2CCCCC2)c2c1CCCC2	6.2	10.4	-7.23	> 20.6 µM
O=C1C=C(O)CC(c2ccc(Cl)c(Cl)c2)C1 (stereo not given)	7.55	-10.9	-4.42	> 20.6 µM
Cc1ccc(N2C(=O)C3ON(c4ccccc4)C(c4ccncc4)C3C2=O)c(C)c1 (stereo not given)	4.43	26.3	0.652	> 20.6 µM
Nc1nnc(CSCc2ccc(F)cc2)s1	8.86	-1.8	-2.21	> 20.6 µM
O=C(c1nsnc1-c1ccccc1O)N1CCCCC1	12.2	6.47	-2.4	> 20.6 µM
COc1ccc(N2C(=O)CN=C2Nc2nc(C)cc(C)n2)cc1	8.39	-10	4.62	> 20.6 µM
CCOC(=O)NC(Nc1sc2c(c1C(N)=O)CCCC2)(C(=O)OCC)C(F)(F)F (stereo not given)	-6.03	-0.536	-7.59	> 20.6 µM
COc1cc(C)nc(Nc2nc(C)c(C(C)=O)s2)n1	12.9	-2.73	4.9	> 20.6 µM
Cc1cc(C)n(Cc2ccc(C(=O)NCCC3=CCCCC3)o2)n1	-15.1	-1.94	1.51	> 20.6 µM
CN(C)CCCn1c(NC(=O)C2CCCCC2)nc2ccccc21	1.38	-10.7	6.97	> 20.6 µM
O=C(O)c1cc2n(n1)C(C(F)(F)F)CC(c1ccccc1)N2 (stereo not given)	3.84	-0.387	-1.46	> 20.6 µM
CC(=O)Oc1ccc2c(C)cc(=O)[nH]c2c1	8.38	-13.4	-3.86	> 20.6 µM
CC(=O)OCC(=O)[C@@]1(O)CC[C@H]2[C@@H]3CCC4=CC(=O)C=C[C@]4(C)[C@@]3(Cl)[C@@H](Cl)C[C@@]21C	11.8	-9	-0.258	0.0078 µM (active)
